# Data taken from ChEMBL document CHEMBL3988442, “University of Dundee, Small-Polar-MMV Screening Library” (2021).
# For some of these results: Entries with a potency or affinity are not part of this list.
# What was measured:
# Design in all cases: scale not given: direction of the effect not stated beside the values
# [1] = target: Protein translocase subunit SecA (Escherichia coli (strain K12)) (UniProt P10408); experiment: Assay to Identify E. coli SecA ATPase Inhibitors; assay type: functional; settings: 30 µM
# Chain of Protein translocase subunit SecA (Escherichia coli (strain K12)) (P10408 whole entry): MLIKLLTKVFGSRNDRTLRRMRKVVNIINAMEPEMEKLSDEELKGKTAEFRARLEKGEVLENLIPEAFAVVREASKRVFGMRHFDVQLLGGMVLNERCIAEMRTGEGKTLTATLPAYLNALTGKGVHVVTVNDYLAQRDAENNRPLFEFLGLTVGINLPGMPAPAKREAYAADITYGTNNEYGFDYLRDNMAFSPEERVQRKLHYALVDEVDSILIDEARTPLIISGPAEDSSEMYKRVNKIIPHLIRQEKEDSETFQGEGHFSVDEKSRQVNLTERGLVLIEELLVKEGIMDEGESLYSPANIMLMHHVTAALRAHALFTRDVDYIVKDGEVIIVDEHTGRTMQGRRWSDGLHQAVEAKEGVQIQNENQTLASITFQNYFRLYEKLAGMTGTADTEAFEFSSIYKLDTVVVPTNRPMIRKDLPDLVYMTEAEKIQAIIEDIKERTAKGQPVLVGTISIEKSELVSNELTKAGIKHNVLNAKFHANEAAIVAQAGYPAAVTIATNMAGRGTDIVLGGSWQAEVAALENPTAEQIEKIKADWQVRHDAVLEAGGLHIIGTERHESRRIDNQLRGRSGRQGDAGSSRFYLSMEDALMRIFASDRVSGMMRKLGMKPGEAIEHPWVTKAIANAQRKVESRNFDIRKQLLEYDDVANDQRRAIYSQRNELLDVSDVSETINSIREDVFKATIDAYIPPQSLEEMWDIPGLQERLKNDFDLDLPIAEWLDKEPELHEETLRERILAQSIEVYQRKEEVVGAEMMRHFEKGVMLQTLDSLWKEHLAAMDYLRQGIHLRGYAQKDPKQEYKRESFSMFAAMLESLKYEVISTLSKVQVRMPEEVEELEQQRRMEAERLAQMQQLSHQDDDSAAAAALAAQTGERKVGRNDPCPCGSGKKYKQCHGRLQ
# [2] = target: T1, Ubiquitin-activating enzyme e1, putative (Leishmania donovani (strain BPK282A1)) (UniProt E9BSI1); experiment: Leishmania donovani Ubiquitin Activating Enzyme (LdE1); assay type: functional; settings: 30 µM
# T1 sequence (whole entry): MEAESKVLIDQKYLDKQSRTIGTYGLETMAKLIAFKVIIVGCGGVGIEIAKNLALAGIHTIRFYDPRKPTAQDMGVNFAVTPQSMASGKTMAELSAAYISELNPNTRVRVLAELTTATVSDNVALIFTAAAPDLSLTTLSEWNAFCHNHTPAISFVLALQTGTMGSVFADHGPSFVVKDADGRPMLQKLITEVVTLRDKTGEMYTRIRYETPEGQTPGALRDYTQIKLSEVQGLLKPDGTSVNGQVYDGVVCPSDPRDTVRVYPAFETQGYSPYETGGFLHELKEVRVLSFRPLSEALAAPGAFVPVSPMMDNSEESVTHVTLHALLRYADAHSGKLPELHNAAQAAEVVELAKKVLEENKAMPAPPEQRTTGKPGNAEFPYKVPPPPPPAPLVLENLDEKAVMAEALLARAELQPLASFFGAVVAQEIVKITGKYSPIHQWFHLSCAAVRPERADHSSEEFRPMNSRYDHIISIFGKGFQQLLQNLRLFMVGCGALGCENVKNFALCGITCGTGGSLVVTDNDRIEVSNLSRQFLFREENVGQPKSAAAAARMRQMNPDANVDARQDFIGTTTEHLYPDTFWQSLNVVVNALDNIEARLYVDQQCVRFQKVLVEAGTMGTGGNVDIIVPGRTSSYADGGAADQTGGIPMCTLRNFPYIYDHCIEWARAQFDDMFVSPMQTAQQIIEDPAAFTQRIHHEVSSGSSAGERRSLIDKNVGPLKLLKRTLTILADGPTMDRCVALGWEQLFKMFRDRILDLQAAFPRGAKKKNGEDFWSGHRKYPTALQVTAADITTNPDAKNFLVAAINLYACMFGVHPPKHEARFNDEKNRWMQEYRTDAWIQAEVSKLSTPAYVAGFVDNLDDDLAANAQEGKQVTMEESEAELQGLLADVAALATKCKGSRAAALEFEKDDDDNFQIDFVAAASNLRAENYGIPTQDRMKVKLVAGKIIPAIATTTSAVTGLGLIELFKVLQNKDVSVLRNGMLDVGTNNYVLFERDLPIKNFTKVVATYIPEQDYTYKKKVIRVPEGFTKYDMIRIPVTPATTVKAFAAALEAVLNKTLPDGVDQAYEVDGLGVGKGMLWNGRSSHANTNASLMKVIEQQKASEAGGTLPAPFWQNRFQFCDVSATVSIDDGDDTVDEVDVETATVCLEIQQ
# [3] = target: AMP-activated protein kinase, AMPK (Homo sapiens) (UniProt P54646+O43741+P54619+Q9UGJ0+Q9Y478+Q13131+Q9UGI9); experiment: AMP-dependent Kinase enzyme assay. An in vitro enzyme assay that detects ADP turnover that is directly proportional to AMPK activity. This uses naive AMPK that is activated during the assay with MK-8722; assay type: functional; settings: 30 µM
# [4] = target: Sialic acid-binding Ig-like lectin 9 (Homo sapiens) (UniProt Q9Y336); experiment: Hs-Siglec9 ALPHAscreen SOP 20170721; settings: 10 µM
# Chain of Sialic acid-binding Ig-like lectin 9 (Homo sapiens) (Q9Y336 whole entry): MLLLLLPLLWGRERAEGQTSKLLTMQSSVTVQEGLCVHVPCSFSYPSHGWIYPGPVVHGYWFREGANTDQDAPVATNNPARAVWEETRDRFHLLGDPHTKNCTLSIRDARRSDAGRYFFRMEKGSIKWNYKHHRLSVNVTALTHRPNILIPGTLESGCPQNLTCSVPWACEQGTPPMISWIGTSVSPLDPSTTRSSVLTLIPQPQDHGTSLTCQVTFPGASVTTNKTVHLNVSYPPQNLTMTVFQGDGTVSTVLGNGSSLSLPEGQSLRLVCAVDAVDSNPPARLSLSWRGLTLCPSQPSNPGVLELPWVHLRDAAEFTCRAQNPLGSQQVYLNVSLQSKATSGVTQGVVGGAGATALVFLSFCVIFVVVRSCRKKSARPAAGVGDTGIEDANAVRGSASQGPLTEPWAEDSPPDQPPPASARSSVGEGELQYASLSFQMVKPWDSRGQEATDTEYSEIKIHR
# Trypanosoma cruzi = experiment: Trypanosoma cruzi phosphomannomutase and mannose-1-phosphate guanylyltransferase assay; assay type: functional; settings: 10 µM
# [5] = target: T2, Arginase-2, mitochondrial (Homo sapiens) (UniProt P78540); experiment: in vitro enzyme assay to detect the production of urea directly proportional to the activity of Arginase II; assay type: functional; settings: 33.3 µM; note: in the data most compounds retested in dose-response had high values
# T2 sequence (whole entry): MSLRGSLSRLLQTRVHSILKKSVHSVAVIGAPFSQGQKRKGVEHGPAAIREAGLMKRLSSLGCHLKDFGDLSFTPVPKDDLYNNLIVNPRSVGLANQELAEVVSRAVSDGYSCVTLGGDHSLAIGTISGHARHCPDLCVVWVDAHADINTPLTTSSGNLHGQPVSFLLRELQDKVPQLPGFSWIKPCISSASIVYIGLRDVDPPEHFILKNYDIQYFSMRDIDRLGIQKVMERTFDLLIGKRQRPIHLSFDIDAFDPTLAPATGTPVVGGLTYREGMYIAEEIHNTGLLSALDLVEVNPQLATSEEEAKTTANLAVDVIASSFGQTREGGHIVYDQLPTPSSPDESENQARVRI
# [6] = target: T3, Proteasome subunit beta (Trypanosoma cruzi) (UniProt O96673); experiment: Trypanosoma cruzi proteasome chymotrypsin-like activity (TcProtChymo) assay.; note: in the data most compounds retested in dose-response had high values; assay type: functional; settings: 9.37 µM
# T3 sequence (whole entry): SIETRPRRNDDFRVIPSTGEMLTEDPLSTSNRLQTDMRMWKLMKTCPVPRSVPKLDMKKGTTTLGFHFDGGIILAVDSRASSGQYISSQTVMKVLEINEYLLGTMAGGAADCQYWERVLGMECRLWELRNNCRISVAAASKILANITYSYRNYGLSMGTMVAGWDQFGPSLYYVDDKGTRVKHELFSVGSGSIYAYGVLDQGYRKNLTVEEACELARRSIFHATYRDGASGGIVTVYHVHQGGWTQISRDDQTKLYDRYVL
# Homo sapiens = species on record: Homo sapiens; experiment: To identify inhibition of the IFN signalling (Jak-Stat) pathway via expression of an eGFP reporter gene under the control of an IFN-stimulated response element (ISRE) containing MxA promoter.; assay type: functional; settings: 30 µM
# [7] = target: T4, Tyrosyl-tRNA synthetase, putative (Trypanosoma cruzi (strain CL Brener)) (UniProt Q4DSP6); experiment: Trypanosoma cruzi tyrosyl tRNA synthetase (TcYRS) _High Tyrosine SOP; assay type: functional; settings: 30 µM; note: in the data most compounds retested in dose-response had high values
# T4 sequence (whole entry): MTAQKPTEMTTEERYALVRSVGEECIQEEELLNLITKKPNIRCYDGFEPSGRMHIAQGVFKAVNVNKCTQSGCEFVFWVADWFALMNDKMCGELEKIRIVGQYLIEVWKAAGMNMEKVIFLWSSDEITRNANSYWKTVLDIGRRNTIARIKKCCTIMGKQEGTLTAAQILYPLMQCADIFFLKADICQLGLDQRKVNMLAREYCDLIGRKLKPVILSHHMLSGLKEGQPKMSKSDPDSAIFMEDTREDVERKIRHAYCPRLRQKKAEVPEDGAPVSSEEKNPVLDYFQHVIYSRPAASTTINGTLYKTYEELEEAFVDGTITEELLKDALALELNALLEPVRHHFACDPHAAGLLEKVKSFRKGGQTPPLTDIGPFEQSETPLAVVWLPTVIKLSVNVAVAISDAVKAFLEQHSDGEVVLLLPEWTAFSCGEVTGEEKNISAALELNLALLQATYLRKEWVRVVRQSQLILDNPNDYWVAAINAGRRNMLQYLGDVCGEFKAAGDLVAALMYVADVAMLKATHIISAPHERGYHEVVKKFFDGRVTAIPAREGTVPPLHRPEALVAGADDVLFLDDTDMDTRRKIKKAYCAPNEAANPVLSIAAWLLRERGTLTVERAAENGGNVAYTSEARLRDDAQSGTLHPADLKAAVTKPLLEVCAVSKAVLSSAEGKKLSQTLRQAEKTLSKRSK
# [8] = target: T4, Tyrosyl-tRNA synthetase, putative (Trypanosoma cruzi (strain CL Brener)); experiment: Trypanosoma cruzi tyrosyl tRNA synthetase (TcYRS) SOP; assay type: functional; settings: 30 µM
# [9] = target: Chromo domain-containing protein 1 (Saccharomyces cerevisiae (strain ATCC 204508 / S288c) (Baker's yeast)) (UniProt P32657); experiment: ScCHD-1 Enzyme Inhibition Assay; assay type: functional; settings: 30 µM; note: in the data most compounds retested in dose-response had high values
# Chain of Chromo domain-containing protein 1 (Saccharomyces cerevisiae (strain ATCC 204508 / S288c) (Baker's yeast)) (P32657 whole entry, the tested form may be a part): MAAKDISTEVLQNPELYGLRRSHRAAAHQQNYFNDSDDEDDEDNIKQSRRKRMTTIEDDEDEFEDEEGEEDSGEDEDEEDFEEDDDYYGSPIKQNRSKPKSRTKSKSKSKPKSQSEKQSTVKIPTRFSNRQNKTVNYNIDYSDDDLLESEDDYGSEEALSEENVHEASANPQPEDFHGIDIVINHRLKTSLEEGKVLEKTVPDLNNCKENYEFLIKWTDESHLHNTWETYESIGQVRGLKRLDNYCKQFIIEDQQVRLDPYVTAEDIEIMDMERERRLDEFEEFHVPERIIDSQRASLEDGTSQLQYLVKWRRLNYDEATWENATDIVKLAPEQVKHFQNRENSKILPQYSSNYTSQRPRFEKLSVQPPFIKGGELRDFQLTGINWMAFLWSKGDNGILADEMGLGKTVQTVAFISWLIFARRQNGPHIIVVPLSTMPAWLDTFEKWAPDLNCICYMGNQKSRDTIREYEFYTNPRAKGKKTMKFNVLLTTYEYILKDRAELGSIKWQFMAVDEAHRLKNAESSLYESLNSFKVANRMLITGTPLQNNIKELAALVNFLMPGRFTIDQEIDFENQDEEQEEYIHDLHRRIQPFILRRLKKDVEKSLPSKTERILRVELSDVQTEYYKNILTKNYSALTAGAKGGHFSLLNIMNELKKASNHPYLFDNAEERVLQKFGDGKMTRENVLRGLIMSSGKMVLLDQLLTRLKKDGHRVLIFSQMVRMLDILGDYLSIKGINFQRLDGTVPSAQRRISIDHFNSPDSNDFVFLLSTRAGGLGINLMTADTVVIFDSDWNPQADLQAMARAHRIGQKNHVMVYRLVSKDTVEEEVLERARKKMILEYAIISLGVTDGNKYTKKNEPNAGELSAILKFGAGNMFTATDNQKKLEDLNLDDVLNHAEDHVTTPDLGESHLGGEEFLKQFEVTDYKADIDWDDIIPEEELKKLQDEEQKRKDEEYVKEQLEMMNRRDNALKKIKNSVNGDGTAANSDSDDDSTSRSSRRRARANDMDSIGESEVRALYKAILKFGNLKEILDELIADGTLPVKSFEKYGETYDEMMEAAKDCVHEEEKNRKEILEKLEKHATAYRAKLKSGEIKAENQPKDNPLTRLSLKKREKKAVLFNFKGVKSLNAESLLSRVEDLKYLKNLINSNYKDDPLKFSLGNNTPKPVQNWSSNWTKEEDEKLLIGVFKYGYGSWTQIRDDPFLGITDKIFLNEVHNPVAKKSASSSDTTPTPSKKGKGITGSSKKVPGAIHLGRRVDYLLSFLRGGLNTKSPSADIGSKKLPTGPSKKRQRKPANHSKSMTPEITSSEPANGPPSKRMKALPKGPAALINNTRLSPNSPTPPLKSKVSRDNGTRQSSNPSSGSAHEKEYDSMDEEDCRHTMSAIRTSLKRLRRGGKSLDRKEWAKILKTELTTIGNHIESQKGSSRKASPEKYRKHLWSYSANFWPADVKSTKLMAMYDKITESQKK
SMILES,Percent Effect [1] [%],Percent Effect [2] [%],Percent Effect [3] [%],Percent Effect [4] [%],Percent Effect (Trypanosoma cruzi) [%],Percent Effect [5] [%],Percent Effect [6] [%],Percent Effect (Homo sapiens) [%],Percent Effect [7] [%],Percent Effect [8] [%],Percent Effect [9] [%]
c1cnn(CC2CCCCN2c2ncnc3sccc23)c1 (stereo unspecified),-7.65,-5.33,0.901,5.7,-2.63,-1.56,6.45,29.1,-0.546,-1.24,-3.05
Cc1nc(N2CCOCC2)nc2c1CCN(Cc1cccnc1)CC2,-2.77,0,0.954,7.94,-3.28,-56.8,3.08,-25.6,7.29,-2.5,-17.8
Cc1ccc(C(O)CNCc2c(C(C)C)nn(C)c2N(C)C)cc1 (stereo unspecified),-7.17,13,-5.78,6.38,7.87,-3.56,10.1,-0.105,10.7,19.5,-7.91
O=C(NCc1cc[nH]n1)NCC(c1ccccc1Cl)N1CCCC1 (stereo unspecified),-5.47,5.41,-5.47,2.23,-2.25,4.22,13.1,-4.64,5.38,13.6,-1.7
Cc1nn(C)c(C)c1C1CCCN1Cc1nc(-c2ccco2)no1 (stereo unspecified),-1.05,10.8,-11.3,7.16,4.18,-2.03,3.23,26.2,10.9,23.2,-7.01
CC(C)(C)c1cnc(CN2CCCC2Cn2cccn2)o1 (stereo unspecified),-0.386,0,6.71,-3.67,5.19,-0.38,5.16,-9.18,2.46,3.8,-4.77
CC(C)Oc1ncccc1CNC(=O)c1cc[nH]n1,-3.9,8.11,0.642,2.46,-3.3,-0.802,-0.18,3.02,2.46,6.17,-2.93
NC(=O)C1CN(Cc2c[nH]cn2)CCN(C2CCOCC2)C1 (stereo unspecified),1.35,4.05,5.54,9.65,-7.12,18.8,7.02,19.2,12.9,19.5,-6.44
Cc1n[nH]c(C)c1C1CCCN1C(=O)NCC(=O)NC(C)(C)C (stereo unspecified),-4.22,0,26.9,3.62,-6.86,2.27,3.9,0.328,1.07,2.5,-0.359
COc1ccc(NC(=O)CCC2CCCN(Cc3ncon3)C2)c(C)c1 (stereo unspecified),-3.42,2.67,-0.626,-0.0167,-5.36,-3.65,22,22.2,6.01,11.1,-6.4
Cc1nc(CNC(=O)NCC(O)c2ccc(F)c(F)c2)cs1 (stereo unspecified),-1.38,10.8,1.17,-3.81,3.25,-3.51,16.3,23.3,7.92,18.3,-5.03
